In PubChem BioAssay (Tox21):
A number with no mark means an inactive call. Records with an inconclusive call do not appear. Where a call stands in place of a potency, no number is given. The source made the active and inactive calls. Unless noted, the call rests on the fitted dose curve. Peptide text beside a SMILES is read from it.

What was measured:
[1] = Nuclear factor erythroid 2-related factor 2/antioxidant responsive element (Nrf2/ARE) small molecule agonists: qHTS cell viability counter screen in human keratinocytes (AID 1919968; active means well fitted curve in the direction sought with a large enough effect in the repeat runs; an effect the other way counts as inactive or inconclusive; further: nearly all actives have a fitted effect of over 55% in size; further: potency means the concentration at half of the fitted maximal effect)
Summary of the method: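 KeratinoSens HaCaT cells, 1,500/well, preincubated 5 h, then exposed to compounds in DMSO for 23 h at 37 C/5% CO2. Viability read as CellTiter-Fluor fluorescence after 1 h, in the same wells as the ARE-luciferase read.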

[2] = Nuclear factor erythroid 2-related factor 2/antioxidant responsive element (Nrf2/ARE) small molecule agonists: luciferase reporter gene qHTS assay in human keratinocytes (AID 1919969); further: nearly all actives have a fitted effect of over 35% in size; further: potency means the concentration at half of the fitted maximal effect
[3] = target: Gonadotropin-releasing hormone receptor (Homo sapiens) (UniProt P30968); assay: Human gonadotropin-releasing hormone receptor (GnRHR) small molecule agonists, calcium flux assay in GnRHR-HEK293 cells (AID 1920063); further: nearly all actives have a fitted effect of over 35% in size; further: potency means the concentration at half of the fitted maximal effect
Summary of the method: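 HEK293 cells stably expressing human GnRHR were dye-loaded for 1 h at 37 C. Compound was added in agonist mode and fluorescence (Ex/Em 480/540) recorded kinetically for 3 min. Fifteen concentrations, triplicates.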

[4] = target: KiSS-1 receptor (Homo sapiens) (UniProt Q969F8); assay: Human kisspeptin (KISS1R) small molecule agonists, calcium flux assay in KISS1R-HEK293 cells (AID 1920064; active means well fitted curve in the direction sought with a large enough effect in the repeat runs; an effect the other way counts as inactive or inconclusive)
Summary of the method: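 HEK293 cells stably expressing human KISS1R were loaded with calcium dye for 1 h at 37 C, then given compound; fluorescence (Ex/Em 480/540) was read kinetically for 3 min. Fifteen concentrations, triplicate.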

[5] = G protein-coupled receptor (GPCR) small molecule agonists, calcium flux assay: HEK293 wild type cell line counter screen (AID 1920065)
Summary of the method: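 Wild-type HEK293 cells plated 18 h, loaded with calcium dye 1 h at 37 C, then compounds added in agonist mode (ATP as positive control). Kinetic fluorescence Ex/Em 480/540 recorded 3 min at 1 sec intervals; 15 concentrations, triplicate.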

[6] = p53 small molecule agonists, cell-based qHTS assay with human liver microsomes (AID 1963577);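 further: p53 response element beta-lactamase reporter cells with liver microsomes plus NADPH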
Summary of the method: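 In this qHTS, p53 response-element beta-lactamase cells receive test compound together with a microsome/NADPH activating system (0.5 mg/mL final each) and are incubated 16 h at 37 C before LiveBLAzer fluorescence detection.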

[7] = p53 small molecule agonists, cell-based qHTS assay with rat liver microsomes (AID 1963578)
Summary of the method: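 Agonist mode in p53RE-bla reporter cells, with compounds co-incubated 16 h at 37 C alongside 0.5 mg/mL rat liver microsomes and 0.5 mg/mL NADPH (final), followed by a 2 h LiveBLAzer detection step.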

[8] = p53 small molecule agonists, cell-based qHTS assay with human liver microsomes: qHTS cell viability counter screen (AID 1963579); further: nearly all actives have a fitted effect of over 45% in size; further: potency means the concentration at half of the fitted maximal effect
Summary of the method: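 Metabolically activated exposure: compounds, human liver microsomes and NADPH (0.5 mg/mL final apiece) were added to p53RE-bla cells seeded 5 h earlier, left 16 h at 37 C, and then assessed for viability by CellTiter-Glo luminescence.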

[9] = p53 small molecule agonists, cell-based qHTS assay: qHTS cell viability counter screen (AID 1963581); further: nearly all actives have a fitted effect of over 45% in size; further: potency means the concentration at half of the fitted maximal effect
Summary of the method: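 p53RE-bla HCT-116 cells, compounds added 5 h after plating and incubated 16 h at 37 C. Cytotoxicity measured in the same wells as intracellular ATP by CellTiter-Glo luminescence after 30 min at room temperature.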

[10] = target: 5-hydroxytryptamine receptor 2A (Homo sapiens) (UniProt P28223); assay: 5-hydroxytryptamine receptor 2A (HTR2A) small molecule antagonists, cell-based qHTS assay (AID 1963586); further: nearly all actives have a fitted effect of over 45% in size; further: potency means the concentration at half of the fitted maximal effect
Summary of the method: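 Antagonist-mode intracellular calcium assay: DOI (4 nM) added after 5 min compound pre-incubation at room temperature to dye-loaded HTR2A-CHO cells. Fluorescence followed for 3 min, sampled every second.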

[11] = target: 5-hydroxytryptamine receptor 2A (Homo sapiens) (UniProt P28223); assay: 5-hydroxytryptamine receptor 2A (HTR2A) small molecule agonists, cell-based qHTS assay (AID 1963587); further: nearly all actives have a fitted effect of over 30% in size; further: potency means the concentration at half of the fitted maximal effect
Summary of the method: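 HTR2A-CHO cells, plated 18 h at 37 C/5% CO2, dye-loaded 1 h at 37 C; compounds in DMSO added by pin tool (agonist mode). Intracellular calcium flux read as kinetic fluorescence on FDSS over 2 min at 1 s intervals.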

[12] = target: Muscarinic acetylcholine receptor M1 (Homo sapiens) (UniProt P11229); assay: Cholinergic receptor muscarinic 1 (CHRM1) small molecule antagonists, cell-based qHTS assay (AID 1963588); further: nearly all actives have a fitted effect of over 40% in size; further: potency means the concentration at half of the fitted maximal effect
Summary of the method: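 CHRM1-CHO calcium-flux assay, antagonist mode. Cells were seeded 18 h, dye-loaded 1 h at 37 C and given compound for 5 min at RT, then acetylcholine was added at 50nM. FDSS fluorescence was read 3 min; 15 concentrations, three runs.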

[13] = target: Muscarinic acetylcholine receptor M1 (Homo sapiens) (UniProt P11229); assay: Cholinergic receptor muscarinic 1 (CHRM1) small molecule agonists, cell-based qHTS assay (AID 1963589); further: nearly all actives have a fitted effect of over 35% in size
Summary of the method: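 CHO cells stably expressing human CHRM1 were loaded with calcium dye for 1 h at 37 C, then compound was added in agonist mode. Intracellular calcium fluorescence was followed kinetically at 1 s intervals. Fifteen concentrations were tested in three independent runs.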

[14] = cAMP Responsive Elements (CRE) small molecule agonists, cell-based qHTS assay (AID 1963590)
Summary of the method: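 CRE-bla HEK 293T cells, 2,000/well in DMEM with 10% dialyzed FBS and 25 mM HEPES, pre-incubated 18 h at 37 C, then exposed to compound 3 h at 37 C. Beta-lactamase reporter read with LiveBLAzer B/G FRET substrate after 2 h at room temperature.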

[15] = cAMP Responsive Elements (CRE) small molecule antagonists, cell-based qHTS assay (AID 1963591; active means well fitted inhibition curve with a large enough effect in the signal ratio in the repeat runs, not every such curve was filed as active; the % refers to the signal ratio; further: potency means the concentration at half of the fitted maximal effect)
Summary of the method: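 CRE-bla HEK293T cells plated 18 h, then given compound plus NKH477 at 0.25 uM final for 3 h at 37C. Beta-lactamase reporter read with LiveBLAzer B/G FRET substrate after 2 h at room temperature.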

[16] = target: Beta-2 adrenergic receptor (Homo sapiens) (UniProt P07550); assay: Adrenergic beta2 receptor (ADRB2) small molecule antagonists, cell-based qHTS assay (AID 1963592); further: series mostly up to about 92 µM; nearly all actives have a fitted effect of over 50% in size
Summary of the method: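 Cells (CHO, stable ADRB2 overexpression) incubated 18-20hr at 37C; compounds added from DMSO; agonist mix (1nM isoproterenol, 100uM IBMX, 25uM Ro-20-1724) added; 0.5hr RT; d2-cAMP and anti-cAMP-cryptate added; 1hr RT; 665/615 nm read.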

[17] = target: Beta-2 adrenergic receptor (Homo sapiens) (UniProt P07550); assay: Adrenergic beta2 receptor (ADRB2) small molecule agonists, cell-based qHTS assay (AID 1963593);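 further: CHO cells stably overexpressing human ADRB2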
Summary of the method: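 CHO cells stably over-expressing ADRB2 were plated overnight at 37C, then dosed with compounds plus a stimulation mix containing 100uM IBMX and 25uM Ro-20-1724 for 0.5hr at room temperature. cAMP was measured by HTRF competition, 1hr.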

[18] = target: D(2) dopamine receptor (Homo sapiens) (UniProt P14416); assay: Dopamine D2 receptor (DRD2) small molecule agonists, cell-based qHTS assay (AID 1963594); further: nearly all actives have a fitted effect of over 35% in size; further: potency means the concentration at half of the fitted maximal effect
Summary of the method: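 HEK293 cells stably expressing DRD2 were cultured 24 h at 37 C, then given Ro20-1724 (0.1 mM final) and compounds for 10 min at room temperature. NKH477 (200nM) was then added for 30 min. cAMP was read by HTRF.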

[19] = target: D(2) dopamine receptor (Homo sapiens) (UniProt P14416); assay: Dopamine D2 receptor (DRD2) small molecule antagonists, cell-based qHTS assay (AID 1963595; active means well fitted inhibition curve with a large enough effect in the signal ratio in the repeat runs, with a control signal flat; the % refers to the signal ratio; further: potency means the concentration at half of the fitted maximal effect)
Summary of the method: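 In this cell-based antagonist screen, compounds act for 10 min at room temperature before a 30 min challenge with 12 nM quinpirole and 200 nM NKH477. cAMP is quantified by HTRF competition in DRD2-HEK293 cells containing 0.1 mM Ro20-1724.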

[20] = p53 small molecule agonists, cell-based qHTS assay (AID 1963582; active means well fitted activation curve with a large enough effect in the signal ratio in the repeat runs, not every such curve was filed as active; the % refers to the signal ratio)
Summary of the method: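 p53RE-bla reporter cells, compounds added in DMSO after 5 h plating, incubated 16 h at 37 C. Beta-lactamase read via 2 h room-temperature LiveBLAzer B/G FRET substrate, fluorescence intensity.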

Chain of Beta-2 adrenergic receptor (Homo sapiens) (P07550 whole entry, looked up): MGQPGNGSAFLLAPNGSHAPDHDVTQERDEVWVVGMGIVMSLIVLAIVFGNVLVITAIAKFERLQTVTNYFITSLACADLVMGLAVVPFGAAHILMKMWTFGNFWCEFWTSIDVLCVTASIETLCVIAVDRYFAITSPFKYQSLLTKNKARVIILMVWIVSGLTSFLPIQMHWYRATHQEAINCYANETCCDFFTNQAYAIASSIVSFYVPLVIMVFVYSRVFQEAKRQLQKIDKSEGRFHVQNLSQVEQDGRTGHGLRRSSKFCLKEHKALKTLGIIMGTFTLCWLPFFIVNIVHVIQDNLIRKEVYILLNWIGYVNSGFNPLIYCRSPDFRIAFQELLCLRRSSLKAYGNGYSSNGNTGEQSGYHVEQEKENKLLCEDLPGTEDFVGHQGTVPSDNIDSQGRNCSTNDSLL
Chain of KiSS-1 receptor (Homo sapiens) (Q969F8 whole entry, looked up): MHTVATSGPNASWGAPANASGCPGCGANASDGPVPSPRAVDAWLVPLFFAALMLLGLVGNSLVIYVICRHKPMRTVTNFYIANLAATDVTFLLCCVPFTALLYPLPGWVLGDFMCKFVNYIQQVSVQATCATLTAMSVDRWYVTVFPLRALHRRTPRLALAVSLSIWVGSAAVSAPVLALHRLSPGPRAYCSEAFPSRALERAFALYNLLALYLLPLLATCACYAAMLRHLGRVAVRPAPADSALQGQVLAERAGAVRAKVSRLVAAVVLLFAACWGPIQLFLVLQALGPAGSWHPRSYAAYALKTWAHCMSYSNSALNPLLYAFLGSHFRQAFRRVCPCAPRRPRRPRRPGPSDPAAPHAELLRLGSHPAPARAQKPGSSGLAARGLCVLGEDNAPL
Chain of Muscarinic acetylcholine receptor M1 (Homo sapiens) (P11229 whole entry, looked up): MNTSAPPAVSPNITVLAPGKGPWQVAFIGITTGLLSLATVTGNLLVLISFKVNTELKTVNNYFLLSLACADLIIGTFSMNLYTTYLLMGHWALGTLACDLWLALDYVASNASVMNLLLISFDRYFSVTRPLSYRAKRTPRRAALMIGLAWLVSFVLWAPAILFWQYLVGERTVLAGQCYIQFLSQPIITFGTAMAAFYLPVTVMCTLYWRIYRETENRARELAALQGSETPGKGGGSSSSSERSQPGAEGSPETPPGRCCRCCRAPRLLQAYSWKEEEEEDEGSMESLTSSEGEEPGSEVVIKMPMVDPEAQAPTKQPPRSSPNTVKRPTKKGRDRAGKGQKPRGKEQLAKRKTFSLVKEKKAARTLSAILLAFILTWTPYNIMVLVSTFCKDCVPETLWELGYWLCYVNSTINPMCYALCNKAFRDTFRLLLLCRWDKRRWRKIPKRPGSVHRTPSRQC
Chain of Gonadotropin-releasing hormone receptor (Homo sapiens) (P30968 whole entry, looked up): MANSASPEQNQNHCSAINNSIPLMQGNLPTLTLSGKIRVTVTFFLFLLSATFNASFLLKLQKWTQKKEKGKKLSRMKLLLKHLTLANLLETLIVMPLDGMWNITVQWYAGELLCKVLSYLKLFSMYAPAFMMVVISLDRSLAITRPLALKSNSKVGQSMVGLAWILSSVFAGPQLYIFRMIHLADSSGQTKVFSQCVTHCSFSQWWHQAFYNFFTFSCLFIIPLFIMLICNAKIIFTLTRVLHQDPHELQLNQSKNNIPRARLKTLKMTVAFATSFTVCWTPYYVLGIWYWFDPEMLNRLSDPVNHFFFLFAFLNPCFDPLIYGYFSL
Chain of D(2) dopamine receptor (Homo sapiens) (P14416 whole entry, looked up): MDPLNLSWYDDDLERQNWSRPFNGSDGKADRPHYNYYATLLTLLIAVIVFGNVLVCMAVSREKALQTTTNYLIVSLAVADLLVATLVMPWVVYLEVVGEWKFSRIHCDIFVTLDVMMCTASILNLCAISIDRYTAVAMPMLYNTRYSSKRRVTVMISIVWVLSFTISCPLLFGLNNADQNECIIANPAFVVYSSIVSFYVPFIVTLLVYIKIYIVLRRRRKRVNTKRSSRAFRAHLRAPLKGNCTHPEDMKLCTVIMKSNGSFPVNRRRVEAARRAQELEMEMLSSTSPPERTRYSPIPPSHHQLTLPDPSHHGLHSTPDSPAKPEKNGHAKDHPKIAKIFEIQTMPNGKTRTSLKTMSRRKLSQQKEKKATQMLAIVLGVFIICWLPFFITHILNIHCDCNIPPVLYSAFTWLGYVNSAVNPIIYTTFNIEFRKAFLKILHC
Chain of 5-hydroxytryptamine receptor 2A (Homo sapiens) (P28223 whole entry, looked up): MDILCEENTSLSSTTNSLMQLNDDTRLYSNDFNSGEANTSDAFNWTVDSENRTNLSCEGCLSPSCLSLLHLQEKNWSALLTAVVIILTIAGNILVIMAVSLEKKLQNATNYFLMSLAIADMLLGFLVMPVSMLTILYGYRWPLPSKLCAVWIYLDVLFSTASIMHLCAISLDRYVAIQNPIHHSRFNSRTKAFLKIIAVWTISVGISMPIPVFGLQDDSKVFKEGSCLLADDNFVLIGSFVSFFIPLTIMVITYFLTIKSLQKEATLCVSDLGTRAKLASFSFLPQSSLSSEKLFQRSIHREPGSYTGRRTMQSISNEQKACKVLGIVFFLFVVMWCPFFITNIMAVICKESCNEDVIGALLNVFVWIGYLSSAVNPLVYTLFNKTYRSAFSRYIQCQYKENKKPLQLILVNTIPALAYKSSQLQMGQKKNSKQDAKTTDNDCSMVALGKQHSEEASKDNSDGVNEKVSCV

O=Cc1ccccc1[N+](=O)[O-]
Potency [1]: inactive
Potency [2]: inactive
Potency [3]: inactive
outcome [4]: inactive
outcome [5]: inactive
Potency [6]: inactive
Potency [7]: inactive
Potency [8]: inactive
Potency [9]: inactive
Potency [10]: inactive
Potency [11]: inactive
Potency [12]: inactive
Potency [13]: inactive
Potency [14]: inactive
Potency [15]: inactive
Potency [16]: inactive
Potency [17]: inactive
Potency [18]: inactive
Potency [19]: inactive

CCCCCCCCCCCCCCCC(=O)OC[C@H](O)[C@H]1OC(=O)C(O)=C1O
Potency [1]: inactive
Potency [2]: inactive
Potency [3]: inactive
outcome [4]: inactive
outcome [5]: inactive
Potency [6]: inactive
Potency [7]: inactive
Potency [8]: inactive
Potency [9]: inactive
Potency [10]: inactive
Potency [11]: inactive
Potency [12]: inactive
Potency [13]: inactive
Potency [14]: inactive
Potency [15]: inactive
Potency [18]: inactive
Potency [19]: inactive

CC(C)=CCOC(=O)c1ccccc1
Potency [1]: inactive
Potency [2]: inactive
Potency [3]: inactive
outcome [4]: inactive
outcome [5]: inactive
Potency [6]: inactive
Potency [7]: inactive
Potency [8]: inactive
Potency [20]: inactive
Potency [10]: inactive
Potency [12]: inactive
Potency [13]: inactive
Potency [14]: inactive
Potency [16]: inactive
Potency [17]: inactive
Potency [18]: inactive
Potency [19]: inactive

CCCCCCC
Potency [1]: inactive
Potency [2]: inactive
Potency [3]: inactive
outcome [4]: inactive
outcome [5]: inactive
Potency [6]: inactive
Potency [7]: inactive
Potency [8]: inactive
Potency [9]: inactive
Potency [10]: inactive
Potency [11]: inactive
Potency [13]: inactive
Potency [14]: inactive
Potency [15]: inactive
Potency [16]: inactive
Potency [17]: inactive
Potency [18]: inactive
Potency [19]: inactive

CC(=O)N[C@@H](CO)C(=O)N[C@@H](CC(=O)O)C(=O)N[C@@H](CCCCN)C(=O)N1CCC[C@H]1C(=O)O (Ac-SDKP-OH)
Potency [1]: inactive
Potency [2]: inactive
Potency [3]: inactive
outcome [4]: inactive
outcome [5]: inactive
Potency [6]: inactive
Potency [7]: inactive
Potency [8]: inactive
Potency [9]: inactive
Potency [20]: inactive
Potency [14]: inactive
Potency [15]: inactive
Potency [16]: inactive
Potency [17]: inactive
Potency [18]: inactive
Potency [19]: inactive

CCCCN(C)C
Potency [1]: inactive
Potency [2]: inactive
Potency [3]: inactive
outcome [4]: inactive
outcome [5]: inactive
Potency [6]: inactive
Potency [7]: inactive
Potency [8]: inactive
Potency [20]: inactive
Potency [10]: inactive
Potency [11]: inactive
Potency [14]: inactive
Potency [15]: inactive
Potency [17]: inactive
Potency [18]: inactive
Potency [19]: inactive

CCCCCCCCCCCC(=O)NCCCN(C)C
Potency [1]: 27.3 µM (active)
Potency [2]: inactive
Potency [3]: 30.9 µM (active)
outcome [4]: inactive
outcome [5]: inactive
Potency [6]: inactive
Potency [7]: inactive
Potency [8]: 45.8 µM (active)
Potency [9]: 32.4 µM (active)
Potency [10]: 1.68 µM (active)
Potency [11]: inactive
Potency [12]: 8.4 µM (active)
Potency [13]: inactive
Potency [16]: inactive
Potency [18]: inactive

Cc1ccccc1N1CCN(CCc2nnc3n2CCCC3)CC1
Potency [1]: inactive
Potency [2]: inactive
Potency [3]: inactive
outcome [4]: inactive
outcome [5]: inactive
Potency [6]: inactive
Potency [7]: inactive
Potency [8]: inactive
Potency [9]: inactive
Potency [20]: inactive
Potency [14]: inactive
Potency [15]: inactive
Potency [16]: inactive
Potency [17]: inactive
Potency [18]: inactive
Potency [19]: inactive

C=CC(=O)OCCOCCOCC
Potency [1]: inactive
Potency [2]: inactive
Potency [3]: inactive
outcome [4]: inactive
outcome [5]: inactive
Potency [6]: inactive
Potency [7]: inactive
Potency [8]: inactive
Potency [20]: inactive
Potency [10]: inactive
Potency [11]: inactive
Potency [12]: inactive
Potency [13]: inactive
Potency [14]: inactive
Potency [15]: inactive
Potency [16]: inactive
Potency [18]: inactive
Potency [19]: inactive

Cc1c(N=C=O)cccc1N=C=O
Potency [1]: inactive
Potency [2]: inactive
Potency [3]: inactive
outcome [4]: inactive
outcome [5]: inactive
Potency [6]: inactive
Potency [7]: inactive
Potency [8]: inactive
Potency [20]: inactive
Potency [10]: inactive
Potency [11]: inactive
Potency [12]: inactive
Potency [15]: inactive
Potency [16]: inactive
Potency [18]: inactive
Potency [19]: inactive

CCCNC(C)C(=O)Nc1ccccc1C (stereo not drawn)
Potency [1]: inactive
Potency [2]: inactive
Potency [3]: inactive
outcome [4]: inactive
outcome [5]: inactive
Potency [6]: inactive
Potency [7]: inactive
Potency [8]: inactive
Potency [9]: inactive
Potency [20]: inactive
Potency [14]: inactive
Potency [15]: inactive
Potency [16]: inactive
Potency [17]: inactive
Potency [18]: 14.4 µM (active)
Potency [19]: inactive

CCN(CC)CCNc1ccc(CNC=O)c2sc3ccc(OC)cc3c(=O)c12
Potency [1]: 54.5 µM (active)
Potency [2]: 24.3 µM (active)
Potency [3]: inactive
outcome [4]: inactive
outcome [5]: inactive
Potency [6]: inactive
Potency [7]: inactive
Potency [8]: inactive
Potency [9]: inactive
Potency [10]: inactive
Potency [11]: 3.89 µM (active)
Potency [12]: 10.6 µM (active)
Potency [13]: inactive
Potency [14]: inactive
Potency [15]: 21.7 µM (active)
Potency [16]: inactive
Potency [17]: inactive
Potency [18]: inactive

OC[C@@H](O)[C@H](O)[C@@H](O)[C@@H](O)CO
Potency [1]: inactive
Potency [2]: inactive
Potency [3]: inactive
outcome [4]: inactive
outcome [5]: inactive
Potency [6]: inactive
Potency [7]: inactive
Potency [8]: inactive
Potency [9]: inactive
Potency [20]: inactive
Potency [14]: inactive
Potency [15]: inactive
Potency [16]: inactive
Potency [17]: inactive
Potency [18]: inactive
Potency [19]: inactive

CCCC(C(=O)OCCN(CC)CC)(c1ccccc1)c1ccccc1
Potency [1]: inactive
Potency [2]: inactive
Potency [3]: inactive
outcome [4]: inactive
outcome [5]: inactive
Potency [6]: inactive
Potency [7]: inactive
Potency [8]: inactive
Potency [9]: inactive
Potency [20]: inactive
Potency [11]: inactive
Potency [12]: inactive
Potency [13]: inactive
Potency [18]: inactive
Potency [19]: 26.6 µM (active)
